NS1 inh: blocks influenza NS1 protein function; AID 2326; hit rate 0.4% among 270,000; Potency, µM (doses to about 46.1 µM), inactives show at the top dose activity, positive = more growth; calls by dose curve; also: potency is read from the fitted curve at half-maximal effect; actives are rising curves; nearly all actives have a fitted effect of over 50% in size
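A cell-based growth assay was used: compounds that relieve NS1-induced slow growth of budding yeast raise OD600. Assay medium was yeast nitrogen base with ammonium sulphate and -URA supplement, pH 6.0, with 2% galactose.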
Shiga toxin inh: inhibitors of Shiga toxin in Vero cells; Vero cells, Shiga toxin protein synthesis inhibition reporter; inhibition, % at 38.7 µM; hit rate 9.2% among 290,000; AID 2315; in the data active = inhibition mostly above about 28%, no sharp cut-off; inactive = mostly below about 43%; also: 0% is about no effect
SARS PLpro yeast: blocks SARS-CoV papain-like protease in a yeast assay. hit rate 0.19% among 330,000. AID 485353. Potency, µM (highest dose often 32.9 µM), without a hit: at the top dose activity, positive = growth rescue, most hits filed as activators. S. cerevisiae expressing SARS-CoV PLpro, growth rescue; calls by dose curve; also: potency is read from the fitted curve at half-maximal effect; 0% is about no effect; nearly all actives have a fitted effect of over 55% in size
Pf growth 96h: P. falciparum growth inhibition at 96 hour, primary screen for plastid delayed-death inhibitors | P. falciparum luciferase reporter growth, 96 h | Potency, µM (titrated, usually from 28.7 µM), without a hit: top-dose activity change, negative = inhibition, most hits filed as inhibitors | hit rate 6.9% among 320,000; also: potency is read from the fitted curve at half-maximal effect; % is scaled to controls: 0 for no effect and ±100 for the full control effect
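Infected RBCs, 2% Hct / 0.05% parasitemia final; luciferase-reporter P. falciparum; cpd 96 h, 37 C, 5% CO2; luciferase detection reagent; luminescence.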
Pf growth 48h: inhibits P. falciparum growth in the first generation, 48 h; P. falciparum luciferase growth in erythrocytes, 48 h; Potency, µM (titrated, usually from 28.7 µM), for the others: at the top dose activity change, negative = inhibition, usual class: inhibitors; hit rate 5.9% among 310,000; also: potency is read from the fitted curve at half-maximal effect; % is scaled to controls: 0 for no effect and ±100 for the full control effect
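Cell-based growth assay: transgenic P. falciparum expressing firefly luciferase, cultured in red cells within RPMI 1640 containing 0.5% w/v Albumax, 24 mM bicarbonate and gentamycin. A drop in luciferase activity indicates inhibition.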
Cycloheximide cs: counter-screen hit for Shiga toxin inhibitors, cycloheximide | cell reporter, cycloheximide protein synthesis inhibition counterscreen | hit rate 12% among 300,000 | max response, %; in the data active = max response mostly above about 13%, no sharp cut-off; inactive = mostly below about 14%; also: read at 38.3 µM for the half of the compounds with a filed dose; 0% is about no effect
Active calls of the source: *; [ ] = another dose, or the depositor's remark. An excerpt weighted towards active compounds, which were near 21% of everything screened. Unless noted, calls follow the shape of the dose curve; as a rule, active = well fitted inhibition curve with a large enough effect; inconclusive = small, poorly fitted or top-dose-only effect, or another doubt; inactive = no such curve, though single readings can be large or run the other way.

CCN(CC)CCNCc1nc2ccccc2c(=O)n1-c1ccc(F)cc1 was read as NS1 inh -3%, Shiga toxin inh -6, SARS PLpro yeast -15%, Pf growth 96h 75%, Pf growth 48h 13% and Cycloheximide cs -4.
For CSc1nc(O)c(N=Nc2ccc(F)cc2F)c(=O)[nH]1 the results were NS1 inh -37%, Shiga toxin inh 54*, SARS PLpro yeast -8%, Pf growth 96h 3%, Pf growth 48h 22% and Cycloheximide cs 30*.
CCN(CC)CCCN(C(=O)c1ccc(OC)cc1)c1nc(-c2ccc(OC)cc2)cs1 was read as NS1 inh -21%, Shiga toxin inh -15, SARS PLpro yeast -1%, Pf growth 96h -29%, Pf growth 48h 1.3µM* and Cycloheximide cs -15.
CCOc1ccc(NC(=O)c2cc(SC)ccc2Cl)cc1 was read as NS1 inh 8%, Shiga toxin inh -5, SARS PLpro yeast 3%, Pf growth 96h 26%, Pf growth 48h 7% and Cycloheximide cs 1.
Screening Cn1cc(Br)c(C(=O)NC2CCCCC2)n1 returned NS1 inh 0%, Shiga toxin inh 19, SARS PLpro yeast 0%, Pf growth 96h 0%, Pf growth 48h -22% and Cycloheximide cs -3.
Cc1ccc2[nH]c(=O)c(CN(CCN3CCOCC3)C(=O)Nc3ccccc3F)cc2c1 was read as NS1 inh -24%, Shiga toxin inh -2, SARS PLpro yeast 6%, Pf growth 96h 7%[5.75 µM], Pf growth 48h inconclusive and Cycloheximide cs -1.
For COC(=O)c1c(N)sc(C(=O)N2CCOCC2)c1C the results were NS1 inh 3%, Shiga toxin inh -2, SARS PLpro yeast -1%, Pf growth 96h inconclusive, Pf growth 48h -3% and Cycloheximide cs -2.
`O=C(Nc1ccc(Cl)cc1)N1CCCC1` gave NS1 inh -29%, Shiga toxin inh 36, SARS PLpro yeast -22%, Pf growth 48h 20% and Cycloheximide cs 14*.
`O=C(NCC(=O)N1CCN(c2ncccn2)CC1)c1cccs1` gave NS1 inh 1%, Shiga toxin inh 46, SARS PLpro yeast 0%, Pf growth 96h 88% and Cycloheximide cs 33*.
Screening COc1ccccc1N(CC(=O)NC(C)C)S(=O)(=O)c1cccs1 returned NS1 inh -2%, Shiga toxin inh -2, SARS PLpro yeast 0%, Pf growth 96h inconclusive, Pf growth 48h -8% and Cycloheximide cs 5.
For COc1ccc(NC(=O)Cn2c(=O)n(-c3ccc(OC)cc3OC)c(=O)c3c(C)c(C)sc32)cc1 the results were NS1 inh 8%, Shiga toxin inh -9, SARS PLpro yeast -5%, Pf growth 96h 12µM*, Pf growth 48h inconclusive and Cycloheximide cs -1.
Screening CCO[C@H]1OC(C(=O)N2CCCCCCC2)=C[C@@H](c2csc3ccccc23)[C@@H]1CCCO returned NS1 inh -10%, Shiga toxin inh 17, SARS PLpro yeast 0%, Pf growth 96h inconclusive, Pf growth 48h 15% and Cycloheximide cs 0.
CCCN(C(=O)c1cccc(-n2cccc2)c1)c1c(N)n(Cc2ccccc2)c(=O)[nH]c1=O was read as SARS PLpro yeast 0%, Pf growth 96h 1% and Pf growth 48h inconclusive.
Screening Cc1c(CNC(=O)C2CCC(=O)N(CCc3ccccc3)C2)cnn1C (stereo not given) returned NS1 inh 20%, Shiga toxin inh 28, SARS PLpro yeast 1%, Pf growth 96h -5%, Pf growth 48h -6% and Cycloheximide cs 6.
Screening O=C(CC(=O)N/N=C/c1ccc(C(=O)O)cc1)NCCc1ccccc1 returned NS1 inh 12%, Shiga toxin inh -13, SARS PLpro yeast 1%, Pf growth 96h 12%, Pf growth 48h -6% and Cycloheximide cs -1.
`C/C(=N\NC(=O)c1ccc(O)cc1)c1ccc(NC(=O)Cc2ccccc2)cc1` gave NS1 inh 2%, Shiga toxin inh 170*, SARS PLpro yeast 7%, Pf growth 96h inconclusive, Pf growth 48h 21% and Cycloheximide cs 36*.
Screening Cc1ccc(SCC(=O)NCCSC(C)(C)C)cc1 returned NS1 inh 0%, Shiga toxin inh 35, SARS PLpro yeast 3%, Pf growth 96h 39% and Cycloheximide cs 29*.

Source: PubChem
